From PubChem BioAssay AID1159580 (chemical genetic matrix, 2015)
About 2,000 (36%) of roughly 5,500 compounds were called active. Not shown: some 18% with an inconclusive outcome. No stated cut-off is given here; in the data, active means normalized growth mostly below about 0.91 (no sharp cut-off); inconclusive means no clear call, values can overlap the other calls; inactive means mostly above about 0.92. This is one part of the list.

Experiment: chemical genetic growth profiling, strain panel (AID 1159580);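 further: tested at 20 µM; growth read once vehicle control cultures reached saturation at 30 °C; 1 = growth at the plate median or of vehicle wells; lower values mean less growth of the strain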
Conditions: growth OD

Measured: normalized growth

CCC[C@@H]1C[C@@H](C(=O)N[C@H]([C@H]2O[C@H](SC)[C@H](O)[C@@H](O)[C@H]2O)[C@H](C)O)N(C)C1
inactive: S. cerevisiae deletion strains, locus YJR066W, strain TOR1, active compounds read low 0.967 | S. cerevisiae deletion strains, locus YJR075W, strain HOC1, active compounds read low 0.993 | S. cerevisiae deletion strains, locus YKL009W, strain mrt4, active compounds read low 0.974 | S. cerevisiae deletion strains, locus YKL068W, active compounds read low 0.991 | S. cerevisiae deletion strains, locus YKL085W, strain MDH1 (second series), active compounds read low 0.984 | S. cerevisiae deletion strains, locus YKL085W, strain MDH1, active compounds read low 0.984 | S. cerevisiae deletion strains, locus YKL160W, strain elf1, active compounds read low 0.964 | S. cerevisiae deletion strains, locus YKL190W, strain CNB1, active compounds read low 1.01 | S. cerevisiae deletion strains, locus YKR001C, strain vps1, active compounds read low 0.996 | S. cerevisiae deletion strains, locus YKR026C, strain gcn3, active compounds read low 0.979 | S. cerevisiae deletion strains, locus YKR091W, strain srl3, active compounds read low 0.987 | S. cerevisiae deletion strains, locus YLL001W, strain dnm1, active compounds read low 0.951 | S. cerevisiae deletion strains, locus YLL026W, active compounds read low 0.962 | S. cerevisiae deletion strains, locus YLL041C, strain sdh2, active compounds read low 0.982 | S. cerevisiae deletion strains, locus YLR027C, strain aat2, active compounds read low 0.97 | S. cerevisiae deletion strains, locus YLR039C, strain RIC1, active compounds read low 0.973 | S. cerevisiae deletion strains, locus YLR058C, strain SHM2, active compounds read low 0.977 | S. cerevisiae deletion strains, locus YLR102C, strain apc9, active compounds read low 0.992 | S. cerevisiae deletion strains, locus YLR113W, strain HOG1, active compounds read low 1.03 | S. cerevisiae deletion strains, locus YLR221C, strain rsa3, active compounds read low 1.03 | S. cerevisiae deletion strains, locus YLR258W, strain gsy2, active compounds read low 1 | S. cerevisiae deletion strains, locus YLR262C, strain YPT6 (second series), active compounds read low 0.965 | S. cerevisiae deletion strains, locus YLR262C, strain YPT6, active compounds read low 1.02 | S. cerevisiae deletion strains, locus YLR268W, strain sec22, active compounds read low 1.01 | S. cerevisiae deletion strains, locus YLR320W, strain mms22, active compounds read low 1.02 | S. cerevisiae deletion strains, locus YLR330W, strain CHS5, active compounds read low 0.986 | S. cerevisiae deletion strains, locus YLR342W, strain FKS1 (second series), active compounds read low 1 | S. cerevisiae deletion strains, locus YLR342W, strain FKS1, active compounds read low 0.966 | S. cerevisiae deletion strains, locus YLR357W, strain rsc2, active compounds read low 1 | S. cerevisiae deletion strains, locus YLR370C, strain arc18, active compounds read low 0.972 | S. cerevisiae deletion strains, locus YLR371W, strain rom2, active compounds read low 0.992 | S. cerevisiae deletion strains, locus YLR384C, strain iki3, active compounds read low 0.97 | S. cerevisiae deletion strains, locus YLR418C, strain cdc73, active compounds read low 0.975 | S. cerevisiae deletion strains, locus YML016C, strain PPZ1, active compounds read low 0.989 | S. cerevisiae deletion strains, locus YML032C, strain rad52, active compounds read low 1 | S. cerevisiae deletion strains, locus YML120C, strain ndi1, active compounds read low 0.95 | S. cerevisiae deletion strains, locus YML124C, strain tub3, active compounds read low 0.998 | S. cerevisiae deletion strains, locus YMR058W, strain fet3, active compounds read low 0.975 | S. cerevisiae deletion strains, locus YMR078C, strain ctf18, active compounds read low 0.986 | S. cerevisiae deletion strains, locus YMR125W, strain sto1, active compounds read low 0.992 | S. cerevisiae deletion strains, locus YMR129W, active compounds read low 0.991 | S. cerevisiae deletion strains, locus YMR205C, strain PFK2, active compounds read low 0.99 | S. cerevisiae deletion strains, locus YMR223W, strain ubp8, active compounds read low 0.962 | S. cerevisiae deletion strains, locus YMR231W, strain pep5, active compounds read low 0.996 | S. cerevisiae deletion strains, locus YMR263W, strain SAP30, active compounds read low 0.996 | S. cerevisiae deletion strains, locus YMR307W, strain GAS1, active compounds read low 1 | S. cerevisiae deletion strains, locus YNL067W, strain RPL9B, active compounds read low 1.01 | S. cerevisiae deletion strains, locus YNL071W, strain lat1, active compounds read low 0.986 | S. cerevisiae deletion strains, locus YNL183C, strain NPR1, active compounds read low 0.968 | S. cerevisiae deletion strains, locus YNL209W, strain ssb2, active compounds read low 0.993 | S. cerevisiae deletion strains, locus YNL233W, strain BNI4, active compounds read low 0.984 | S. cerevisiae deletion strains, locus YNL248C, strain rpa49, active compounds read low 1.02 | S. cerevisiae deletion strains, locus YNL250W, strain rad50, active compounds read low 0.979 | S. cerevisiae deletion strains, locus YNL271C, strain bni1, active compounds read low 0.985 | S. cerevisiae deletion strains, locus YNL298W, strain CLA4, active compounds read low 0.989 | S. cerevisiae deletion strains, locus YNL307C, strain MCK1, active compounds read low 0.993 | S. cerevisiae deletion strains, locus YNL322C, strain KRE1 (second series), active compounds read low 0.987 | S. cerevisiae deletion strains, locus YNL322C, strain KRE1, active compounds read low 0.993 | S. cerevisiae deletion strains, locus YNR049C, strain mso1, active compounds read low 0.977 | S. cerevisiae deletion strains, locus YNR052C, strain pop2, active compounds read low 0.987 | S. cerevisiae deletion strains, locus YOL012C, strain htz1 0.745 | S. cerevisiae deletion strains, locus YOL147C, strain pex11, active compounds read low 0.985 | S. cerevisiae deletion strains, locus YOR001W, strain rrp6, active compounds read low 0.947 | S. cerevisiae deletion strains, locus YOR061W, strain CKA2, active compounds read low 0.998 | S. cerevisiae deletion strains, locus YOR069W, strain VPS5, active compounds read low 0.99 | S. cerevisiae deletion strains, locus YOR070C, strain gyp1, active compounds read low 0.993 | S. cerevisiae deletion strains, locus YOR080W, strain dia2, active compounds read low 0.971 | S. cerevisiae deletion strains, locus YOR083W, strain WHI5, active compounds read low 0.966 | S. cerevisiae deletion strains, locus YOR106W, strain vam3, active compounds read low 0.951 | S. cerevisiae deletion strains, locus YOR136W, strain idh2, active compounds read low 0.984 | S. cerevisiae deletion strains, locus YOR144C, strain elg1, active compounds read low 0.985 | S. cerevisiae deletion strains, locus YOR184W, strain ser1, active compounds read low 0.978 | S. cerevisiae deletion strains, locus YOR231W, strain MKK1, active compounds read low 1.04 | S. cerevisiae deletion strains, locus YOR265W, strain rbl2, active compounds read low 0.983 | S. cerevisiae deletion strains, locus YOR270C, strain vph1, active compounds read low 0.948 | S. cerevisiae deletion strains, locus YOR290C, strain snf2, active compounds read low 1 | S. cerevisiae deletion strains, locus YOR316C, strain cot1, active compounds read low 0.992 | S. cerevisiae deletion strains, locus YPL051W, strain arl3, active compounds read low 1 | S. cerevisiae deletion strains, locus YPL078C, strain atp4, active compounds read low 0.928 | S. cerevisiae deletion strains, locus YPL106C, strain sse1, active compounds read low 0.94 | S. cerevisiae deletion strains, locus YPL240C, strain hsp82, active compounds read low 0.981 | S. cerevisiae deletion strains, locus YPL241C, strain CIN2, active compounds read low 0.998 | S. cerevisiae deletion strains, locus YPL256C, strain CLN2, active compounds read low 1.03 | S. cerevisiae deletion strains, locus YPR119W, strain clb2, active compounds read low 0.997 | S. cerevisiae deletion strains, locus YPR141C, strain kar3, active compounds read low 0.985 | S. cerevisiae deletion strains, locus YPR163C, strain tif3, active compounds read low 0.987 | S. cerevisiae deletion strains, locus YPR167C, strain met16, active compounds read low 0.993 | S. cerevisiae deletion strains, strain wtn01, active compounds read low 0.98 | S. cerevisiae strains, strain wild type, active compounds read low 1.01
